# NPSR antag: antagonists of human neuropeptide S receptor cAMP signaling. 1% of 220,000 active. Q6W5P4. CHO-NPSR cells, cAMP TR-FRET, antagonist mode. Potency, µM (doses to about 38.3 µM), inactives show top-dose activity change, negative = inhibition, most hits filed as inhibitors; further: potency means the concentration at half of the fitted maximal effect; nearly all actives have a fitted effect of over 50% in size
# Coupling enz: inhibits coupling enzyme system, counter-screen for aldolase hits. 0.67% of 290,000 active. coupling enzyme system counterscreen, AmpLite Red fluorescence. activity change, negative = inhibition, % at 58.2 µM, hits read low; in the data active means activity change below about -30%
#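 Activity here indicates interference with the coupling reaction, not aldolase inhibition. Compounds at 57.5 uM final met coupling enzymes for 10 min at RT; substrate and AmpLite Red detection followed, with a 525/598 nm fluorescence read after 20 min.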
# Sfp inh: Sfp phosphopantetheinyl transferase inhibition; Biochemical Sfp PPTase activity, qHTS; Potency, µM, inactives show largest response in the series, negative = inhibition, usual class: inhibitors; 3.5% of 310,000 active; AID 1490;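 further: the enzyme is Sfp with the accession as filed and its product quenches rhodamine fluorescence; potency means the concentration at half of the fitted maximal effect; 0% = enzyme reaction without inhibitor and -100% = no enzyme wells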
#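 Step 1, compound plus 15 nM Sfp-PPTase, 15 min, room temperature. Step 2, add rhodamine-CoA (5 uM) and BHQ-2-YbbR (12.5 uM). Step 3, read 525/598 nm fluorescence at 0 and 30 min.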
# ALDH1A1 inh: blocks purified human ALDH1A1 activity; Potency, µM (doses to about 75.3 µM), for inactives: top-dose activity, negative = inhibition, most hits filed as inhibitors; 7.3% of 220,000 active; Purified ALDH1A1, NADH fluorescence, propionaldehyde substrate; AID 1030; P00352; active means well fitted inhibition curve with a large enough effect, not every such curve was filed as active; inconclusive means small, poorly fitted or top-dose-only effect, or another doubt; inactive means no such curve, though single readings can be large or run the other way;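 further: potency means the concentration at half of the fitted maximal effect; plate controls were no enzyme wells and a reference inhibitor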
# Target sequence (P00352 whole entry, looked up): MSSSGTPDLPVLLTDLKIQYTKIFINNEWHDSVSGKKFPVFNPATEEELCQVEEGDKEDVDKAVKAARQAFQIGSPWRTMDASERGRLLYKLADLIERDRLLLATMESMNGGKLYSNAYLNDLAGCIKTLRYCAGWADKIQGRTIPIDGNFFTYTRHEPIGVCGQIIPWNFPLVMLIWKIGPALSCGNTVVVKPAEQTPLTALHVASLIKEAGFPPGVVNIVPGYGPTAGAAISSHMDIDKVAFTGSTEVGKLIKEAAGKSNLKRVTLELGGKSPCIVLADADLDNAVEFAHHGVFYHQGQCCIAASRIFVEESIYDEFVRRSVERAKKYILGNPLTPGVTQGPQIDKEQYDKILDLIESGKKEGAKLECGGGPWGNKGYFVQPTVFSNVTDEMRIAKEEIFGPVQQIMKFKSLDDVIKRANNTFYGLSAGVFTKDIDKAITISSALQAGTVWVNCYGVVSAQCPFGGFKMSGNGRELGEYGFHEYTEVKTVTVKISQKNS
# GoLoco inh red: inhibitors of human Gai1-RGS12 GoLoco interaction (red fluorophore); Gai1:RGS12 GoLoco peptide FP, rhodamine, 10 min; Potency, µM (top dose mostly 61.6 µM), inactives show at the highest dose activity, negative = inhibition, hits mostly inhibitors; 0.44% of 230,000 active; AID 880; active means well fitted inhibition curve with a large enough effect, not every such curve was filed as active; inactive means no such curve, though single readings can be large or run the other way; further: potency means the concentration at half of the fitted maximal effect; nearly all actives have a fitted effect of over 30% in size
# KDM4E inh: inhibitors of human JMJD2E histone demethylase; JMJD2E catalytic domain, FDH-coupled NADH fluorescence (FDH is formaldehyde dehydrogenase); B2RXH2; Potency, µM (highest dose often 57.1 µM), for the others: top-dose activity change, negative = inhibition, hits mostly inhibitors; 1.6% of 230,000 active; AID 2147; active means well fitted inhibition curve with a large enough effect, not every such curve was filed as active; inconclusive means small, poorly fitted or top-dose-only effect, or another doubt; inactive means no such curve, though single readings can be large or run the other way;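 further: potency means the concentration at half of the fitted maximal effect; 0% = wells with enzyme and -100% = buffer wells without enzyme; nearly all actives have a fitted effect of over 50% in size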
# * = called active by the depositor; i = inactive; ? = inconclusive; nt = no result given; [ ] = dose if it differs, or a comment. In the library only some 8.5% were active in any assay of this set; here they are far more common. Unless noted, the call rests on the fitted dose curve; in most records, active means well fitted curve in the direction sought with a large enough effect; inconclusive means small, poorly fitted or top-dose-only effect, or another doubt; inactive means no such curve, though single readings can be large; an effect the other way counts as inactive or inconclusive. Unless noted, on the % scale 0 is the no-effect control and ±100 the full control effect.
SMILES,NPSR antag,Coupling enz,Sfp inh,ALDH1A1 inh,GoLoco inh red,KDM4E inh
Cc1cc(CN2CCC(n3nccc3NC(=O)c3ccccc3Cl)CC2)cc(C)c1O,nt,nt,7.9%,nt,nt,nt
CCc1ccc2[nH]c(=O)c(C(c3nnnn3CC3CCCO3)N3CCCc4ccccc43)cc2c1 (stereo not drawn),-9.5%[46.1 µM],-30.7*,8.91µM*,7.94µM*,15.4%,?
[N-]=[N+]=NCC/C=C\C1NS(=O)(=O)OCC1O (stereo not drawn),nt,2.8,4.7%,nt,nt,nt
O=C(CC(CC(=O)c1ccccc1)C(=O)O)c1ccccc1,-0.3%[46.1 µM],3.1,2.9%,10.7%,4.6%,3.4%
COc1ccc(C(c2nnnn2Cc2ccccc2)N2CCN(C(=O)c3ccco3)CC2)cc1 (stereo not drawn),-20.7%[46.1 µM],3.1,4.3%,28.2µM*,3.7%,-5.0%
CSc1cnn(-c2ccccc2)c(=O)c1SC,?,-5.7,79.4µM*,?,-10.6%,2.0%
c1ccc(-c2ccc(-c3ccccn3)nn2)nc1,-8.3%[46.1 µM],-3.7,15.8µM*,20µM*,14.3%,?
Cc1ccc(C(=O)Oc2csc(=S)n2C(=O)c2ccc(C)cc2)cc1,-4.1%[46.1 µM],-0.2,44.7µM*,3.55µM*,22.8%,?
N[C@H](C(=O)O)[C@H]1C[C@@H]1C(=O)O,-5.5%[46.1 µM],nt,-0.6%,9.1%,10.6%,7.3%
COc1ccc(CCNC(=O)C2CCCN(S(C)(=O)=O)C2)cc1 (stereo not drawn),nt,-0.7,14.6%,nt,nt,nt
Cc1cc(C)cc(C(=O)Nc2ccc(N3CCCC3)cc2)c1,-22.3%,0.9,50.1µM*,?,-2.7%,-2.9%
Cc1nnc2c(NC3CCCC3)nc3ccccc3n12,10.4%,1.5,-1.3%,?,1.0%,5.6%
CC(C)NC(=O)N1CCCC2(CCN(C(=O)c3ccco3)CC2)C1,nt,0.9,19.4%,-2.6%,22.1%,nt
N/C(=N\OC(=O)CC1CCCCC1)c1cccc([N+](=O)[O-])c1,-0.3%,-0.2,-4.5%,12.6µM*,7.9%,-4.8%
COc1cc(/C=N/NC(=O)c2cc3ccccc3cc2O)ccc1OCCN1CCCCC1,11.5%,-10.7,39.8µM*,1.6%,126.0%,1.9%
O=C1c2ccccc2C(=O)c2cc(S(=O)(=O)Nc3cccc4cccnc34)ccc21,nt,-14.5,7.4%,nt,nt,nt
O=C(O)c1ccc(/C=C/c2ccc3cccc(O)c3n2)cc1,-50.5%,-22.6,39.8µM*,-8.2%,6.0%,8.91µM*
Cc1cc(/C=C2\SC(=O)NC2=O)c(C)n1-c1ccc(N2CCOCC2)cc1,20.7%,3.1,-12.3%,-5.0%,13.6%,-24.3%
Cc1ccc(NCc2nnc(SCc3ccc(C#N)cc3)n2Cc2ccco2)c(C)c1,?,1.1,3.9%,-6.6%,9.2%,-1.5%
Cc1nn(-c2nnc(C)c(=O)[nH]2)c(C)c1SCC(=O)Nc1ccc(F)cc1,1.5%[46.1 µM],4.0,31.6µM*,?,5.6%,0.4%
COc1ccc(S(=O)(=O)N2CCOC2CNC(=O)C(=O)NCCN2CCOCC2)cc1 (stereo not drawn),nt,nt,12.6%,nt,nt,nt
N=C1/C(=C\c2ccc(SCc3ccco3)o2)C(=O)N=C2SC=NN12,-26.8%[46.1 µM],1.9,79.4µM*,7.94µM*,255.2%,28.2µM*
C=C(C)CC(C)(C)C,nt,1.1,-0.6%,nt,nt,nt
COc1ccc(Cn2c(SCc3cc(C)ccc3C)nc3cc(OC)c(OC)cc3c2=N)cc1,-23.0%[46.1 µM],-2.7,3.16µM*,?,-1.0%,3.2%
O=C(CCn1cnnn1)N1CCCC(Nc2ccc(F)cc2)C1 (stereo not drawn),nt,-0.3,13.3%,nt,nt,nt
SMILES,NPSR antag,Coupling enz,Sfp inh,ALDH1A1 inh,GoLoco inh red,KDM4E inh
CC(OCc1ccccc1)C(NC(=O)OC(C)(C)C)C(=O)NC1COC2CC(n3cc(F)c(=O)[nH]c3=O)OC12 (stereo not drawn),nt,3.8,2.7%,nt,nt,nt
O=c1c2c3c(sc2nc2n1CCC2)CCC3,5.6%[46.1 µM],-0.9,5.5%,-3.9%,-4.8%,-1.5%
O=C(CSc1nnc(Cn2nnc(-c3ccccc3)n2)n1-c1ccccc1)Nc1ccccc1,?,0.7,7.8%,4.47µM*,3.5%,-3.3%
COc1cccc(/C=N/NC(=O)c2ccc(COc3ccc(Cl)cc3Cl)o2)c1,-14.5%[46.1 µM],2.4,0.794µM*,i,8.7%,i
Cc1ccc(CNc2ncnc3ccc(-c4c(C)noc4C)cc23)o1,nt,-0.5,-12.7%,nt,nt,nt
CN(C)N1C(=O)CC(N2CCCC2)C1=O (stereo not drawn),-12.4%,-1.0,?,22.4µM*,-8.3%,-14.9%
C/C(=C\C(=O)c1ccccc1)Nc1ccc(O)cc1,-8.3%[46.1 µM],-31.4*,-20.6%,-11.7%,-4.2%,-29.0%
CCCCNC(=O)c1ccc2c(c1)C(=O)N(Cc1ccncc1)C2=O,nt,nt,13.1%,nt,nt,nt
NNc1nc2sc3c(c2c(=O)n1Cc1ccccc1)CCC3,-3.7%,-1.3,31.6µM*,nt,44.7%,-27.9%
COc1cccc(-c2nnc(-c3ccc(C)o3)o2)c1,-25.3%[46.1 µM],-6.1,56.2µM*,?,22.0%,-0.4%
COc1ccccc1CNc1ccc([N+](=O)[O-])cc1C,23.5%,-0.1,-8.2%,?,12.3%,-9.6%
CN(C)c1nc(N/N=C/c2ccccc2O)nc(Nc2ccc(F)cc2)n1,-41.5%,-9.2,-1.2%,3.6%,-2.0%,28.2µM*
CCOC(=O)c1cc2nc(-c3ccco3)cc(C(F)(F)F)n2n1,-4.0%[46.1 µM],2.3,2.4%,?,-1.3%,?
Cc1ccc(S(=O)(=O)N(c2nc(N(C)C)nc(N(C)C)n2)n2cnnc2)cc1,-21.4%[46.1 µM],0.7,-2.0%,5.01µM*,12.7%,0.7%
O=C1C(Nc2ccccc2)=CC(=O)c2ncccc21,nt,-24.5,?,15.8µM*,-0.1%,nt
CC1(C(=O)Nc2c(F)c(F)c(F)c(F)c2F)CC1(Br)Br (stereo not drawn),-0.1%,0.6,13.2%,nt,0.3%,-3.0%
COc1cccc(CN2CC(C(=O)NCCN3CCOC3=O)CCC2=O)c1 (stereo not drawn),nt,1.7,12.0%,nt,nt,nt
CCCCOc1ccc(C(=O)NCC(=O)NCC2CCCO2)cc1 (stereo not drawn),nt,nt,8.7%,nt,nt,nt

# Assay outcomes: PubChem, National Center for Advancing Translational Sciences (NCATS)
